Source: PubChem BioAssay
Compounds with a hit are over-represented: about 3.1% of the library has one in this group of screens.
esBAF inh: SWI/SNF esBAF complex inhibition; mouse ES cells, Bmi1-luciferase knock-in reporter, 24 h; 100% = twice the neutral-well signal; reporter increase, % at 12.5 µM; actives 2% (n = 350,000); AID 602393; in the data active = activation above about 40%;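 also: 0% = median of the plate's neutral control wells and 100% = double that signal; a rise in the Bmi1 reporter signal indicates esBAF inhibition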
Wnt act: activators of Wnt/beta-catenin signaling. Wnt/beta-catenin reporter cell assay, activator, plate reader. activation, % at 9.35 µM. actives 1.2% (n = 300,000); in the data active = activation above about 30%, passing the limit was not always enough;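 also: 0% = neutral control wells and 100% = positive control wells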
MITF TRPM1 HTS: activators of MITF-driven TRPM1 promoter activity in SK-MEL-5 cells | activation, % at 12.5 µM | actives 0.75% (n = 300,000) | SK-MEL-5 TRPM1-promoter luciferase, 24 h; % of positive control, neutral wells = 0;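 active = mean activation of at least 80% with every replicate also reaching 80%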;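 also: 0% = neutral control wells and 100% = parthenolide positive control wells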
C2C12 statin: suppressors of simvastatin-induced myotoxicity in C2C12 myotubes. rescue of ATP level, % at 7.49 µM. AID 602340. ATP luminescence, 48 h; scaled: DMSO 0, geranylgeraniol control 100. actives 0.78% (n = 330,000);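 active = mean ATP rescue above about 67%, or every replicate alone reaching that limit, limit read from the data, passing the limit was not always enough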;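 also: myotubes were challenged with 10 µM simvastatin during compound exposure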
Rtt109 Vps75: inhibitors of Candida albicans Rtt109/Vps75 histone acetyltransferase; Q5AAJ8; purified Rtt109/Vps75, ThioGlo CoA-SH fluorescence, 4 h; inhibition, % at 34.9 µM; actives 0.16% (n = 330,000);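 active = inhibition of at least 50% in every replicate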
Target sequence (Q5AAJ8 whole entry, looked up): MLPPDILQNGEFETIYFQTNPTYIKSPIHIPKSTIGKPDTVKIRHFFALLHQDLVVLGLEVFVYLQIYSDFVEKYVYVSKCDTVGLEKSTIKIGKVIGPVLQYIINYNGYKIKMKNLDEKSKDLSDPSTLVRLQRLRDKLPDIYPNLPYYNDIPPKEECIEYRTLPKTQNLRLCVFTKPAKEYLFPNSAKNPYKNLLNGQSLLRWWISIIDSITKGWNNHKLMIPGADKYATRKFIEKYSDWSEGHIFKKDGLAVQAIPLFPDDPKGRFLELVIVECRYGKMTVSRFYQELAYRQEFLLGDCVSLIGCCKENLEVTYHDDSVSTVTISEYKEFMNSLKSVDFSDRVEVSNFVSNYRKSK
* marks the source's active call; other numbers are inactive results; ? = inconclusive; . = not tested or not shown.

SMILES	esBAF inh	Wnt act	MITF TRPM1 HTS	C2C12 statin	Rtt109 Vps75
O=C(NC1CCCC1)c1cc(-c2cccc(Cl)c2)on1	78.1*	25.4	127.1*	-4.1	-0.5
COc1ccc(-n2nc(C(=O)NCC(=O)N3CCCC3)c3ccccc3c2=O)cc1Cl	59.1*	1.0	.	11.8	-2.6
CCOc1ccc(C2=Nc3ccccc3C(c3ccc(N4CCOCC4)cc3)=NN2)cc1	50.1*	.	.	-6.2	2.3
Cc1ccc(-c2nnc(-c3cccc(Br)c3)o2)cc1	.	52.2*	53.4	.	-4.5
Cc1ccc(C(=O)O)cc1NC(=S)NC(=O)c1ccc(-c2ccccc2)cc1	62.1*	11.1	17.6	3.4	-7.8
COc1ccc(Oc2coc3c(CN(C)C)c(O)ccc3c2=O)cc1	-7.0	-2.5	-4.5	117.7*	10.6
Cc1[nH]c2ccc(C(=O)Nc3ccncc3)cc2c1C	12.5	1.2	7.7	-14.4	5.4
N/C(=N\OC(=O)c1ccc(Cl)cc1)c1cccnc1	68.0*	.	45.6	-8.5	2.7
Cc1ccc(S(=O)(=O)Nc2ccc3c(c2)C(=O)N([C@@H](C)CO)C[C@@H](C)[C@@H](CN(C)S(=O)(=O)c2ccc(C)cc2)OCCCC[C@H](C)O3)cc1	-1.8	.	.	.	.
Cc1noc(C)c1NC(=O)Nc1cccc2c1O[C@H](CN(C)Cc1ccc(-c3ccccc3)cc1)[C@@H](C)CN([C@H](C)CO)C2=O	6.8	.	.	78.4*	.
O=C(CC(Nc1ccc(F)cc1)C(=O)O)c1ccccc1 (configuration not stated)	48.9*	.	.	25.3	10.9
CC(=O)Nc1ccccc1NC(=O)c1ccc2c(c1)OCO2	-6.7	1.5	.	6.3	.
CCN1C(=O)c2ccc(C(=O)Nc3nccs3)cc2C1=O	19.9	-1.0	8.0	3.7	-0.1
O=C(NCc1cccnc1)c1c[nH]c2cc3c(cc2c1=O)OCCO3	62.0*	.	.	-7.6	11.8
COc1ccc(CN2C[C@@H](CO)O[C@@H](n3cnc4c(NCc5ccc(F)cc5)ncnc43)C2)cc1	0.3	.	.	81.3*	.
O=C(Nc1ccc2ccccc2c1)c1ccc(Br)o1	36.2	27.8	20.8	4.3	4.4
Cc1cc(/C=C(\C#N)C(=O)NCc2ccco2)c(C)n1-c1cccnc1	.	-2.1	37.4	.	12.8
COc1ccc(C(=O)/C=C/Nc2cc(C)on2)c(OC)c1	66.2*	.	.	2.8	7.2
COc1ccc(NC(=O)N(C)C[C@@H]2Oc3ccc(NC(=O)Nc4ccc(F)cc4)cc3C(=O)N([C@H](C)CO)C[C@H]2C)cc1	2.7	.	.	2.7	.
COc1ccc(C(=O)Nc2nc3ccc(OC)cc3s2)cc1	35.0	12.1	.	1.9	-0.6
N/C(=N\OC(=O)c1ccc(Cl)cc1Cl)c1ccc(Cl)cc1	-4.2	.	-3.6	-3.8	-1.9
CCc1ccc(-c2csc(-c3c[nH]c4ccccc34)n2)cc1	65.9*	.	67.8	8.0	-5.6
C[C@H](CO)N1C[C@H](C)[C@H](CN(C)S(=O)(=O)c2ccc(F)cc2)Oc2cc(C#Cc3ccc(F)cc3)ccc2S1(=O)=O	-2.5	.	.	20.6	.
Cn1cnc(S(=O)(=O)N[C@H]2C=C[C@@H](CC(=O)NCC3CC3)O[C@@H]2CO)c1	-5.7	.	.	-13.6	.
COc1ccc(C(=O)/C=C/c2ccc(C)cc2)c(OC(=O)c2ccc([N+](=O)[O-])cc2)c1	.	13.2	28.1	.	2.6
SMILES	esBAF inh	Wnt act	MITF TRPM1 HTS	C2C12 statin	Rtt109 Vps75
COc1ccccc1C(=O)Nn1cnc2ccccc2c1=O	67.7*	16.4	37.3	3.6	.
Cc1ccc(S(=O)(=O)NNC2=NCCCCC2)cc1	-10.2	-0.2	-13.1	92.2*	-4.8
Clc1ccc2nc(CSc3nncn3-c3ccccc3)cn2c1	-1.0	-5.0	-7.7	1.7	-6.1
O=C(C[C@@H]1CC[C@H]2[C@@H](COC[C@H](O)CN2CCC(F)(F)F)O1)NCc1ccc(Oc2ccccc2)cc1	-6.1	.	.	20.1	.
c1ccc2c(Nc3nc4c(s3)CCCC4)cccc2c1	38.8	34.9*	.	12.7	3.2
COCC(=O)N(C)C1(c2nnnn2CCOC(=O)Nc2cccc3ccccc23)CCCC1	1.0	-0.6	-4.4	97.6*	8.6
COc1ccc(-c2csc(NC(=O)c3c(C)noc3C)n2)cc1	47.6*	8.9	33.2	-74.4	8.2
CN1CCN(c2ccc(NC(=O)c3ccco3)cc2Cl)CC1	-1.0	19.0	15.0	-18.8	-5.5
COc1ccc(/C=N/NC(=O)c2ccccc2O)cc1Cn1cc(Cl)cn1	18.7	.	-6.3	-5.0	-3.5
NS(=O)(=O)c1ccc(CNC(=O)c2ccc3ccccc3n2)cc1	-0.8	0.5	3.8	11.1	6.0
CNC(=O)C[C@H]1CC[C@H]2[C@@H](COC[C@H](O)CN2Cc2ccc(Cl)c(Cl)c2)O1	-3.3	.	.	1.4	.
Cc1cc(C(=O)COC(=O)c2ccc(Br)o2)c(C)n1C	44.5*	17.0	111.5*	-4.1	-4.9
COc1cccc(CNC(=O)C[C@H]2C=C[C@@H](NC(C)=O)[C@@H](CO)O2)c1	-3.7	.	.	1.8	.
Cn1c(=N)n(CC(=O)c2ccccc2)c2ccccc21	-59.2	2.4	.	10.2	.
c1ccc(-c2nc3ccccc3o2)nc1	46.4*	.	34.4	3.2	8.1
C[C@H](CO)N1C[C@H](C)[C@H](CN(C)C(=O)Nc2cc(F)ccc2F)Oc2cc(C#CC3CC3)ccc2S1(=O)=O	.	.	.	74.8*	.
CCC1(C)Cc2c(sc3nc(SC)n(Cc4ccccc4)c(=O)c23)CO1 (configuration not stated)	59.3*	.	54.9	-2.7	-3.2
Cc1ccc(S(=O)(=O)N(C)C[C@@H]2Oc3ccc(NC(=O)Cc4cn(C)c5ccccc45)cc3C(=O)N([C@@H](C)CO)C[C@H]2C)cc1	4.6	.	.	39.5	.
Cn1cnnc1SCC(=O)Nc1ccc(S(=O)(=O)N2CCCC2)cc1	0.5	-1.4	0.9	-5.1	2.7
CN(C)CCN(C(=O)c1ccc2ccccc2c1)c1nc2c(F)cccc2s1	0.0	0.5	6.5	120.2*	0.5
CCc1cc2c(=O)n(C(C)C(=O)OC3CCCCC3)cnc2s1 (configuration not stated)	?	1.5	99.8*	-7.3	-0.5
Cc1oc(-c2ccc(Cl)cc2)nc1CS(=O)CC(=O)NC1CCCCCC1 (configuration not stated)	-4.3	-1.2	-11.0	0.0	12.2
C#CCn1c(=NC(=O)c2ccc(Br)s2)sc2cccc(OC)c21	53.6*	5.8	73.0	-14.4	3.3
Cc1sc(=NC(=O)c2ccco2)n(C)c1-c1ccccc1	-8.5	21.9	59.5	4.0	-0.5
CCC(=O)Nc1ccc2c(c1)C(=O)N(C)C[C@@H](OC)[C@H](C)CN(Cc1ccccc1OC)[C@@H](C)CO2	-0.9	.	.	-4.3	.
Cc1c(C(=O)Nc2cc(F)ccc2F)sc2nc3n(c(=O)c12)CCCCC3	70.9*	17.9	73.6	-107.3	4.7
CCOC(=O)C(C)Sc1nnc(-c2c[nH]c3ccccc23)n1C (configuration not stated)	1.9	-20.1	-3.5	6.2	4.8
C[C@H](CO)N1C[C@H](C)[C@@H](CN(C)S(C)(=O)=O)Oc2ccc(NC(=O)Nc3ccc(F)cc3)cc2C1=O	-4.4	.	.	-33.4	.
